The whole screen tested about 5,500 compounds, of which about 2,000 (36%) were called active. About 18% were inconclusive and are not listed. Cut-off read from the data, not from the text of the source: active = normalized growth mostly below about 0.91 (no sharp cut-off); inconclusive = no clear call, values can overlap the other calls; inactive = mostly above about 0.92. Some of the results follow.
Assay: chemical genetic growth profiling, strain panel (AID 1159580);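 note: tested at 20 µM; growth read once vehicle control cultures reached saturation at 30 °C; 1 = growth at the plate median or of vehicle wells; lower values mean less growth of the strain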
Conditions: S. cerevisiae deletion strains, growth OD

Measured: normalized growth

Cc1cccc(C(=O)O)c1O
inactive: locus YAL013W, strain DEP1, active compounds read low 1.01 | locus YBR021W, strain FUR4, active compounds read low 0.997 | locus YBR229C, strain ROT2, active compounds read low 1.02 | locus YCL029C, strain bik1, active compounds read low 1.02 | locus YDL035C, strain GPR1, active compounds read low 0.999 | locus YDL074C, strain BRE1, active compounds read low 1.02 | locus YDL101C, strain DUN1, active compounds read low 1.02 | locus YDL134C, strain PPH21, active compounds read low 1.01 | locus YDL185W, strain tfp1, active compounds read low 1.02 | locus YDL192W, strain arf1, active compounds read low 1.01 | locus YDR101C, strain arx1, active compounds read low 1.01 | locus YDR162C, strain NBP2, active compounds read low 1.02 | locus YDR318W, strain mcm21, active compounds read low 1.02 | locus YDR388W, active compounds read low 1.02 | locus YDR502C, strain sam2, active compounds read low 1.01 | locus YEL061C, strain CIN8, active compounds read low 1.01 | locus YER110C, active compounds read low 1.01 | locus YER155C, strain BEM2, active compounds read low 1 | locus YER167W, strain BCK2, active compounds read low 1.01 | locus YGL078C, strain dbp3, active compounds read low 1 | locus YGL086W, strain mad1, active compounds read low 1.01 | locus YGL248W, strain PDE1, active compounds read low 1.02 | locus YGR078C, strain PAC10, active compounds read low 1.01 | locus YGR135W, strain pre9, active compounds read low 1.02 | locus YGR252W, strain gcn5, active compounds read low 1 | locus YHR030C, strain SLT2, active compounds read low 1.02 | locus YHR079C, strain IRE1 (second series), active compounds read low 1.01 | locus YHR094C, strain hxt1, active compounds read low 1.01 | locus YHR129C, strain ARP1, active compounds read low 1.01 | locus YHR200W, strain rpn10, active compounds read low 1.02 | locus YIL066C, strain RNR3, active compounds read low 1.02 | locus YIL073C, strain SPO22, active compounds read low 1.02 | locus YIL125W, strain kgd1, active compounds read low 1.01 | locus YIR030C, strain dcg1, active compounds read low 1.02 | locus YJL095W, strain BCK1, active compounds read low 1.02 | locus YJL134W, strain LCB3, active compounds read low 1.01 | locus YJL168C, strain set2, active compounds read low 1 | locus YJL187C, strain SWE1 (second series), active compounds read low 1.02 | locus YJR043C, strain POL32, active compounds read low 1.01 | locus YKL009W, strain mrt4, active compounds read low 0.968 | locus YKL068W, active compounds read low 1 | locus YKL085W, strain MDH1 (second series), active compounds read low 1 | locus YKL085W, strain MDH1, active compounds read low 1 | locus YKR001C, strain vps1, active compounds read low 1.02 | locus YLR039C, strain RIC1, active compounds read low 0.993 | locus YLR058C, strain SHM2, active compounds read low 1.02 | locus YLR102C, strain apc9, active compounds read low 1.01 | locus YLR262C, strain YPT6, active compounds read low 1.04 | locus YLR268W, strain sec22, active compounds read low 1.03 | locus YLR330W, strain CHS5, active compounds read low 1.01 | locus YLR342W, strain FKS1 (second series), active compounds read low 0.995 | locus YLR371W, strain rom2, active compounds read low 1.02 | locus YLR418C, strain cdc73, active compounds read low 1.05 | locus YML016C, strain PPZ1, active compounds read low 1.01 | locus YML032C, strain rad52, active compounds read low 1.02 | locus YML124C, strain tub3, active compounds read low 1.02 | locus YMR078C, strain ctf18, active compounds read low 1.02 | locus YMR223W, strain ubp8, active compounds read low 1.02 | locus YMR307W, strain GAS1, active compounds read low 0.975 | locus YNL067W, strain RPL9B, active compounds read low 1.02 | locus YNL153C, strain GIM3, active compounds read low 1.01 | locus YNL233W, strain BNI4, active compounds read low 1.02 | locus YNL250W, strain rad50, active compounds read low 1.02 | locus YNL271C, strain bni1, active compounds read low 1 | locus YNL298W, strain CLA4, active compounds read low 0.996 | locus YNL307C, strain MCK1, active compounds read low 1.02 | locus YNL322C, strain KRE1, active compounds read low 1.01 | locus YNR052C, strain pop2, active compounds read low 1.03 | locus YOL012C, strain htz1 0.786 | locus YOL147C, strain pex11, active compounds read low 1.01 | locus YOR061W, strain CKA2, active compounds read low 1.01 | locus YOR069W, strain VPS5, active compounds read low 1.02 | locus YOR136W, strain idh2, active compounds read low 1.01 | locus YOR144C, strain elg1, active compounds read low 1.01 | locus YOR184W, strain ser1, active compounds read low 1.02 | locus YOR316C, strain cot1, active compounds read low 1.02 | locus YPL055C, strain LGE1, active compounds read low 1.01 | locus YPL241C, strain CIN2, active compounds read low 1.01 | locus YPR119W, strain clb2, active compounds read low 1.01 | locus YPR141C, strain kar3, active compounds read low 1.01 | locus YPR163C, strain tif3, active compounds read low 1.02 | locus YPR167C, strain met16, active compounds read low 1.01 | strain wtn01, active compounds read low 1
